Measurements from PubChem BioAssay (NCI).
This is part of a sample that, as a whole, favours compounds with a hit. Of some 83,000 tested, about 20% had one in any assay.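 Single-dose data. Exposure time 48 hours. Values below 10 considered active.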 Active and inactive are the calls of the source.

What was measured:
Assay in all cases: NCI-60 one-dose screen, 48 h (100 = growth as untreated, 0 = no growth, -100 = all killed)
Details in all cases: 10 µM unless noted
DU-145 prostate = test system: DU-145 prostate
MALME-3M melanoma = test system: MALME-3M melanoma
MDA-MB-231 breast = test system: MDA-MB-231 breast
RXF 393 renal = test system: RXF 393 renal
SF-268 CNS = test system: SF-268 CNS
SF-295 CNS = test system: SF-295 CNS
SF-539 CNS = test system: SF-539 CNS
UACC-257 melanoma = test system: UACC-257 melanoma
M14 melanoma = test system: M14 melanoma
K-562 leukemia = test system: K-562 leukemia

Measured: growth

CC(O)CN1CCCCC1 (stereo not drawn)
inactive: DU-145 prostate 117% | MALME-3M melanoma 112% | MDA-MB-231 breast 105% | RXF 393 renal 108% | SF-268 CNS 101% | SF-295 CNS 104% | SF-539 CNS 111% | UACC-257 melanoma 104% | M14 melanoma 105%

O=C(O)Cc1cccc(=O)c(O)c1C(=O)O
inactive: DU-145 prostate 117% | MALME-3M melanoma 92.5% | MDA-MB-231 breast 110% | RXF 393 renal 112% | SF-268 CNS 107% | SF-295 CNS 117% | SF-539 CNS 110% | UACC-257 melanoma 103% | M14 melanoma 102%

O=C1c2c(Cl)c(Cl)c(Cl)c(Cl)c2C(=O)C2(Cl)CC=CCC12Cl (stereo not drawn)
inactive: MDA-MB-231 breast 18.2% | SF-295 CNS 106% | SF-539 CNS 48.1%
active: DU-145 prostate -74.2% | MALME-3M melanoma -3.27% | RXF 393 renal -78.3% | SF-268 CNS -96.2% | UACC-257 melanoma -34.4% | M14 melanoma -12%

C=COC(=O)CCCCCCCCC
inactive: DU-145 prostate 114% | MALME-3M melanoma 104% | MDA-MB-231 breast 102% | RXF 393 renal 106% | SF-268 CNS 101% | SF-295 CNS 115% | SF-539 CNS 113% | UACC-257 melanoma 107% | M14 melanoma 108%

CC(=O)Nc1nc(N)nc(NC(C)=O)c1N=O
inactive: DU-145 prostate 107% | K-562 leukemia 124% | MDA-MB-231 breast 114% | RXF 393 renal 135% | SF-268 CNS 98.7% | SF-539 CNS 105% | UACC-257 melanoma 113% | M14 melanoma 104%

Nc1cc2c(cc1C(=O)c1cccc(F)c1)OCCO2
inactive: DU-145 prostate 109% | MALME-3M melanoma 109% | MDA-MB-231 breast 102% | RXF 393 renal 104% | SF-268 CNS 98.4% | SF-295 CNS 94.5% | SF-539 CNS 103% | UACC-257 melanoma 93.4% | M14 melanoma 107%

Clc1ccc(-c2nc3ccccc3s2)cc1Cl
inactive: DU-145 prostate 112% | MALME-3M melanoma 114% | MDA-MB-231 breast 68% | RXF 393 renal 109% | SF-268 CNS 99.2% | SF-295 CNS 108% | SF-539 CNS 104% | UACC-257 melanoma 114% | M14 melanoma 104%

COc1ccc(-c2ccc(C)n2-c2ccc(-c3nc4cc(Cl)ccc4s3)cc2)cc1
inactive: DU-145 prostate 112% | MALME-3M melanoma 102% | MDA-MB-231 breast 85.8% | RXF 393 renal 114% | SF-268 CNS 111% | SF-295 CNS 96.6% | SF-539 CNS 109% | UACC-257 melanoma 107% | M14 melanoma 107%

CCCCN(CCCC)c1ccc(C(=N)c2ccc(N(CCCC)CCCC)cc2)cc1
active: DU-145 prostate -98.6% | MALME-3M melanoma -64.5% | MDA-MB-231 breast -90.3% | RXF 393 renal -94.8% | SF-268 CNS -95.9% | SF-295 CNS -83.5% | SF-539 CNS -91.3% | UACC-257 melanoma -81.1%

O=C(CSc1nc2ccccc2[nH]1)Nc1ccc(-c2nc3ccccc3s2)c(Cl)c1
inactive: K-562 leukemia 20.4% | RXF 393 renal 21.8% | UACC-257 melanoma 16%
active: MALME-3M melanoma 2.26% | MDA-MB-231 breast -36.8% | SF-295 CNS 3.63% | SF-539 CNS -88.6%

O=S(=O)(c1ccc(OCCO)cc1)c1ccc(OCCO)cc1
inactive: K-562 leukemia 101% | MALME-3M melanoma 98.6% | MDA-MB-231 breast 112% | RXF 393 renal 119% | SF-268 CNS 122% | SF-295 CNS 118% | SF-539 CNS 110% | UACC-257 melanoma 85.7% | M14 melanoma 102%

O=S1(=O)CCC(N(/N=C/c2ccco2)c2ccccc2)C1 (stereo not drawn)
inactive: DU-145 prostate 111% | K-562 leukemia 123% | MDA-MB-231 breast 112% | RXF 393 renal 109% | SF-268 CNS 102% | SF-539 CNS 98.1% | UACC-257 melanoma 95.1% | M14 melanoma 100%

Cc1c(C(N)=O)sc2c1c(=O)n(Cc1ccccc1)c1nnc(Nc3ccccc3)n21
inactive: DU-145 prostate 89.3% | MALME-3M melanoma 110% | MDA-MB-231 breast 105% | RXF 393 renal 113% | SF-268 CNS 101% | SF-295 CNS 104% | SF-539 CNS 100% | UACC-257 melanoma 92.3% | M14 melanoma 101%

CN1C=CN(Cc2ccc(-c3ccccn3)nc2)[CH-]1.CN1C=CN(Cc2ccc(-c3ccccn3)nc2)[CH-]1.[Au+3]
inactive: K-562 leukemia 21.9% | MALME-3M melanoma 21.5% | MDA-MB-231 breast 28.1% | RXF 393 renal 19.5% | SF-268 CNS 44.1% | SF-295 CNS 17.3% | SF-539 CNS 17.4% | M14 melanoma 35.6%
active: UACC-257 melanoma 2.13%

CCc1cnc(=S)n(-c2ccccc2)c1
inactive: DU-145 prostate 104% | K-562 leukemia 117% | MDA-MB-231 breast 107% | RXF 393 renal 129% | SF-268 CNS 100% | SF-539 CNS 101% | UACC-257 melanoma 120%

C=C[C@@H]1C[C@H](O)Cc2ccccc2N1
inactive: DU-145 prostate 115% | MALME-3M melanoma 113% | MDA-MB-231 breast 101% | RXF 393 renal 120% | SF-268 CNS 107% | SF-295 CNS 109% | SF-539 CNS 101% | UACC-257 melanoma 104% | M14 melanoma 108%

CN(C)c1nc2c(N)ncnc2n1C1OC(CO)C(O)C1O (stereo not drawn)
inactive: DU-145 prostate 118% | MALME-3M melanoma 88% | MDA-MB-231 breast 116% | RXF 393 renal 113% | SF-268 CNS 105% | SF-295 CNS 111% | SF-539 CNS 101% | UACC-257 melanoma 105% | M14 melanoma 102%

Cc1ccc(NS(=O)(=O)c2cc(C)ccc2C)cc1
inactive: DU-145 prostate 57.9% | MALME-3M melanoma 54.1% | MDA-MB-231 breast 57.4% | RXF 393 renal 47.6% | SF-268 CNS 53.7% | SF-295 CNS 30.7% | SF-539 CNS 45.4% | UACC-257 melanoma 73%

Cn1c(=O)c2[nH]c(C3CC=CCC3)nc2n(C)c1=O (stereo not drawn)
inactive: DU-145 prostate 101% | MALME-3M melanoma 107% | MDA-MB-231 breast 94.6% | RXF 393 renal 115% | SF-268 CNS 96% | SF-295 CNS 89.5% | UACC-257 melanoma 116% | M14 melanoma 111%

N#Cc1ccc(N2Cc3ccccc3OC3=C2C(=O)c2c(O)ccc(O)c2C3=O)cc1
active: DU-145 prostate -91.8% | MALME-3M melanoma -56.4% | MDA-MB-231 breast -8.93% | RXF 393 renal -50.5% | SF-268 CNS 7.68% | SF-539 CNS -17.5% | M14 melanoma -41.9%

O=[N+]([O-])c1ccc(/C=C/C2(CCl)OCCO2)cc1
inactive: DU-145 prostate 114% | K-562 leukemia 65.7% | MDA-MB-231 breast 114% | RXF 393 renal 104% | SF-268 CNS 115% | SF-539 CNS 104% | UACC-257 melanoma 93.6% | M14 melanoma 95.2%

Cc1ccc2nc(Cl)cc(=O)n2c1
inactive: DU-145 prostate 124% | MALME-3M melanoma 135% | MDA-MB-231 breast 111% | RXF 393 renal 117% | SF-268 CNS 114% | SF-295 CNS 113% | UACC-257 melanoma 112% | M14 melanoma 104%

COc1ccc(/C(C#N)=C/c2cc(OC)c(OC)c(OC)c2)cc1
inactive: DU-145 prostate 82.7% | K-562 leukemia 19% | MDA-MB-231 breast 58.1% | RXF 393 renal 56.7% | SF-268 CNS 61.9% | SF-539 CNS 23.1% | UACC-257 melanoma 52.8% | M14 melanoma 17.2%

O=C(NCc1cn(Cc2cccc(Oc3ccccc3)c2)nn1)c1cccnc1Nc1ccc(F)cc1
inactive: DU-145 prostate 63.6% | MALME-3M melanoma 67.5% | MDA-MB-231 breast 42.2% | RXF 393 renal 65.9% | SF-268 CNS 67.7% | SF-295 CNS 50.7% | SF-539 CNS 62.6% | UACC-257 melanoma 76.8%

C=C1C(=O)O[C@H]2[C@H]1CC/C(COC(=O)NCc1ccccc1OC)=C\CC[C@@]1(C)O[C@@H]21
inactive: DU-145 prostate 20.1% | MALME-3M melanoma 68.8% | MDA-MB-231 breast 46.2% | RXF 393 renal 10% | SF-268 CNS 53.1% | SF-539 CNS 28.7% | M14 melanoma 33%

Cc1ccc(CSC(=N)N)cc1C
inactive: DU-145 prostate 108% | MALME-3M melanoma 111% | MDA-MB-231 breast 99.2% | RXF 393 renal 103% | SF-268 CNS 104% | SF-295 CNS 111% | SF-539 CNS 114% | UACC-257 melanoma 119% | M14 melanoma 105%

O=C(O)/C=C/C(=O)c1ccc(Cl)cc1
inactive: DU-145 prostate 109% | MALME-3M melanoma 110% | MDA-MB-231 breast 122% | RXF 393 renal 125% | SF-268 CNS 96.6% | SF-295 CNS 123% | SF-539 CNS 107% | UACC-257 melanoma 93.2% | M14 melanoma 101%

CCCCCCCC/C=C/CCCCCCCC1=NC(C)(C)CN1C(C)(C)CO
inactive: MDA-MB-231 breast 17.5% | RXF 393 renal 13.1% | SF-268 CNS 53.6% | SF-295 CNS 86.9% | SF-539 CNS 77.1%
active: K-562 leukemia -58.6% | MALME-3M melanoma -12.9% | UACC-257 melanoma -28.5% | M14 melanoma -84.7%

CN(C)CC(C(=O)c1ccccc1)c1ccccc1 (stereo not drawn)
inactive: DU-145 prostate 14.7% | MALME-3M melanoma 57.7% | MDA-MB-231 breast 80% | RXF 393 renal 54.8% | SF-295 CNS 93.1% | SF-539 CNS 33.7% | UACC-257 melanoma 32.7%
active: SF-268 CNS 5.71% | M14 melanoma -1.12%

NC(=S)N/N=C1\CCCC(C(F)(F)F)C1 (stereo not drawn)
inactive: K-562 leukemia 46.3% | MALME-3M melanoma 104% | MDA-MB-231 breast 102% | RXF 393 renal 123% | SF-295 CNS 100% | SF-539 CNS 101% | UACC-257 melanoma 73.2% | M14 melanoma 95.6%

COc1cc(Nc2ncccc2C(=O)NCc2cn(Cc3cccc(Oc4ccccc4)c3)nn2)cc(OC)c1
inactive: DU-145 prostate 68.9% | MALME-3M melanoma 56.1% | MDA-MB-231 breast 26.3% | RXF 393 renal 64.2% | SF-268 CNS 47.2% | SF-295 CNS 28.3% | SF-539 CNS 38.5% | UACC-257 melanoma 74% | M14 melanoma 31.2%

C=C(C)[C@@H]1C[C@@H]2Cc3cc(F)ccc3N1O2
inactive: DU-145 prostate 114% | MALME-3M melanoma 83% | MDA-MB-231 breast 99.8% | RXF 393 renal 108% | SF-268 CNS 101% | SF-295 CNS 106% | SF-539 CNS 95.6% | UACC-257 melanoma 99.1% | M14 melanoma 95.5%

CCN(CC)c1ccc(C(=N)c2ccc(N(CC)CC)cc2)cc1
active: K-562 leukemia -4.1% | MALME-3M melanoma -32.6% | MDA-MB-231 breast -63.3% | RXF 393 renal -31.5% | SF-295 CNS -54.7% | SF-539 CNS -68.7% | UACC-257 melanoma -39.6% | M14 melanoma -93.1%
